Source: PubChem BioAssay
Active and inactive are the calls of the source. No rule for the calls is given here.

These compounds were tested against Protein kinase 7 (PK7), Plasmodium falciparum 3D7 (PF3D7_0213400) (UniProt Q7YTF7) (assay: inhibition of Plasmodium PK7 catalytic activity – biochemical, TCAMS antimalarial set, Kinase-Glo luminescence (AID 1159587)). Conditions: recombinant PfPK7, Kinase-Glo ATP depletion luminescence.
Sequence of Protein kinase 7 (PK7), Plasmodium falciparum 3D7 (PF3D7_0213400) (Q7YTF7 1-343): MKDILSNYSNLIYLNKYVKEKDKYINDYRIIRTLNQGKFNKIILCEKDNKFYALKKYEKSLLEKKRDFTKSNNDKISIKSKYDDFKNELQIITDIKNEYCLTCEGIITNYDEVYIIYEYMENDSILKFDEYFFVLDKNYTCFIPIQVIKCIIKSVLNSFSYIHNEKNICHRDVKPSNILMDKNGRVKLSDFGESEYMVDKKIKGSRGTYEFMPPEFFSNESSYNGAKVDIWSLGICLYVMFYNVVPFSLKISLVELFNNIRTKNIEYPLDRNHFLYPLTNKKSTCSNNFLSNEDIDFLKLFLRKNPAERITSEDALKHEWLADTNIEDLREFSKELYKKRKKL

outcome, inactive:
CCC(C(=O)Nc1cc(=O)[nH]c2nc(-c3ccco3)nn12)c1ccccc1 (stereo not given)
O=C(Nc1ccc(-c2csc(-c3nc4ccccc4[nH]3)c2)cc1)Nc1ccc(Cl)c(Cl)c1
O=C(Nc1ccc(C(=O)N2CCN(CCN3CCN(c4cccc(C(F)(F)F)c4)CC3)CC2)cc1)c1ccc(C(F)(F)F)cc1
COc1ccc(CNC2CCN(C)CC2)cc1-c1ccc(S(=O)(=O)NCc2ccccc2)c(F)c1
CCCCN(Cc1cc(Cl)c(OCC)c(OC)c1)c1ccc(C(O)(C(F)(F)F)C(F)(F)F)cc1
O=C(NCCCCN1CCN(c2cccc3ccccc23)CC1)c1ccc(NC(=O)c2ccc(Cl)cc2)cc1
CCOc1ccccc1[C@H]1[C@H](C(=O)C(C)(C)C)N2c3ccc(Br)cc3C=CC2C12C(=O)c1ccccc1C2=O (stereo not given in full)
Cc1nnsc1C(=O)Nc1cccc(-c2ccc(-c3nc4ccc(F)cc4[nH]3)s2)c1
O=C1C2=C(Nc3ccccc3SC2c2cccs2)c2ccccc21 (stereo not given)
COc1ccc(CCNCCCCCCNCCc2ccc(Cl)cc2)c(Cl)c1OC
C=CCc1cccc(C)c1OCCCON1C(N)=NC(N)=NC1(C)C
COc1ccccc1N(C)CCNc1cc(C)nc(Nc2ccccc2)n1
CN1CCN(C(C(=O)NCc2cc(Cl)cc(Cl)c2)c2ccccc2-c2ccsc2)CC1 (stereo not given)
CNCCNCc1cccc(-c2ccc(-c3nc4c(C)cccc4[nH]3)s2)c1
Cc1ccc(C(C#N)c2ccc3c(C(F)(F)F)cc(C(F)(F)F)nc3n2)cc1 (stereo not given)
O=C(/C=C/c1ccc(Cl)c(Cl)c1)N1CCN(C(=O)Nc2ccc(C(F)(F)F)cc2)CC1
CC(Cl)=CCc1c(C)[nH]c2c(ccc3ccccc32)c1=O
O=C(Nc1cccc(CN2CCCN(Cc3ncc[nH]3)CC2)c1)c1cc2ccccc2s1
CC(C)c1ccc2c(c1)c(SC(C)(C)C)c(CC(C)(C)C#N)n2Cc1ccc(Cl)cc1
COc1cc2nc(N3CCN(c4nc(N)c5cc(OC)c(OC)cc5n4)CC3)nc(N)c2cc1OC
COc1cc(NC(=O)c2cccs2)c(OC)cc1NC(=O)Nc1cccc(Cl)c1
COc1ccc2nccc([C@@H](O)CN3CCC(NC(=O)C(c4cc5ccccc5o4)N4CCN(c5ccccc5)CC4)CC3)c2c1 (stereo not given in full)
CCN(CC)CCN(Cc1ccc(-c2ccc(Cl)cc2)cc1)C(=O)Cn1cc(CN(C)C)c(=O)nc1SCc1ccc(F)cc1
Cc1[nH]c(C)c(-c2ccc(OCc3ccccc3)cc2)c(=O)c1Br
CSc1sc(NC(=O)Nc2cccc(C(F)(F)F)c2)cc1C#N
Cc1ccc(S(=O)(=O)NC2CCN(c3ccnc4cc(Cl)ccc34)C2)cc1 (stereo not given)
COc1ccc2nccc([C@@H](O)CN3CC[C@H](NCc4ccc5c(n4)NC(=O)CS5)[C@H](F)C3)c2c1
COC(=O)c1ccc(OCC(O)CO)cc1O (stereo not given)
COC(=O)c1cc(/C(C)=N/Nc2nc3ccccc3[nH]2)ccc1O
Cc1[nH]c(C)c(-c2ccc(OCCCc3ccccn3)cc2)c(=O)c1Br
Cc1ccc(NC(=O)c2ccc3ncccc3c2)cc1OC1CCN(C(C)C)C1 (stereo not given)
CCN(CC1CCN(CC2(O)CCOCC2)CC1)c1cc(C)nc(Nc2ccc(Cl)cc2)n1
CC(C)c1ccc(NC(=S)NN=Cc2ccccn2)cc1
Fc1ccccc1CNc1ncc(-c2ccsc2)c(-c2nccs2)n1
Cc1nc(N)nc(N)c1Oc1cccc(Cl)c1
Cc1cnc(-c2cccc(C(=O)NC3CCC(CCN4CCc5ccc(C#N)cc5CC4)CC3)c2)[nH]1 (stereo not given)
CC1(C)CCNc2cc(NC(=O)c3ccc(-c4ncccc4C(F)(F)F)cc3)ccc21
COc1ccc(NC(=O)[C@H](Cc2ccccc2)Nc2cc(C)nc(NCCc3cccnc3)n2)cc1
O=C1SC(=Cc2ccc(O)c(O)c2)C(=O)N1c1ccccc1
O=C(CCCCCNC(=O)c1ccc(O)c(-c2ccc(Cl)c(Cl)c2)c1)NC1CCCCCC1
